From PubChem BioAssay (EPA / NIEHS) come the findings set out here.

The source made the active and inactive calls. The calls were made as follows: active = hit-call score of the fitted dose curve at least 0.9, where 1 is the maximum; inactive = score below 0.9.

This assay in a line: Tanguay_ZF_120hpf_ANY: Oregon State University Tanguay Lab 120 Hour Post-fertilization zebrafish Assay for Any Mortality and Malformation (AID 2284404). As to the method: Tanguay_ZF_120hpf is a whole embryo, multiplexed endpoint assay using zebrafish larvae exposed for 120 hours post fertilization on a 96-well plate.Tanguay_ZF_120hpf_ANY is one of one assay component(s) measured or calculated from the Tanguay_ZF_120hpf assay. It is designed to make measurements of developmental malformations and mortality as detected with brightfield microscopy and combines scoring from 13 other assay components measuring more specific morphologies.Data from the assay component Tanguay_ZF_120hpf_ANY was analyzed into 1 assay endpoints. This assay endpoint, Tanguay_ZF_120hpf_ANY, was analyzed in the positive analysis fitting direction relative to DMSO as the negative control and baseline of activity. Using a type of morphology reporter, gain-of-signal activity can be used to understand changes in developmentals as they relate to the whole embryo. To generalize the intended target to other relatable targets, this assay endpoint is annotated to the zebrafish development intended target family, where the subfamily is embryonic morphogenesis and mortality.
Zebrafish husbandry: Tropical 5D wild-type adult zebrafish were housed in at an approximate density of 1000 per 100 gallon tank at the Sinnhuber Aquatic Research Laboratory, Oregon State University, Corvallis, OR. Each tank was kept at standard laboratory conditions of 28C on a 14-h light/10-h dark photoperiod in fish water consisting of reverse osmosis water supplemented with a commercially available salt (Instant Ocean). Spawning funnels were placed into the tanks the night prior, and embryos were collected and staged. To increase bioavailability, the chorion was enzymatically removed using pronase (63.6mg/ml, >/= 3.5U/mg, Sigma-Aldrich: P5147) at 4 hours post fertilization (hpf) using a custom automated dechorionator.Chemical exposures: Six hpf dechorionated embryos were placed 1 embryo per well in a 96-well plate prefilled with 90 ul of EM using automated embryo placement systems (AEPS). Ten microliters of each row of dilution plate 2 was added to 2 exposure plates. The final DMSO concentration used was 0.64% (vol/vol). Thirty-two embryos were also exposed to 5uM trimethyltin chloride (positive control). Plates were sealed to prevent evaporation and foil covered to reduce light exposure and kept in a 28C incubator. Embryos were statically exposed until 120 hpf. At 24 hpf, embryos were assessed for photomotor response using a custom photomotor response analysis tool (PRAT) and for developmental toxicity endpoints (MO24: mortality at 24 hpf, DP: developmental progression, SM: spontaneous movement, and NC: notochord distortion). At 120 hpf, locomotor activity was measured using Viewpoint Zebralab and assessed for 13 endpoints. Zebrafish acquisition and analysis program (ZAAP), a custom program designed to inventory, acquire, and manage zebrafish data, was used to collect developmental endpoints as either present or absent (i.e., binary responses were recorded). If mortality occurred for an embryo (at either 24 or 120 hpf), the non-mortality endpoints were not measured.
As to `OCCC(F)(F)C(F)(F)C(F)(F)C(F)(F)F`, the compound was called inactive. As to `NCC(F)(F)C(F)(F)C(F)(F)C(F)(F)F`, the call was inactive. The same measure, in the same setting: in the case of `FC(F)(F)C(F)(F)C(F)(F)C(F)(F)C(F)(F)C(F)(F)I` it was “inactive”; in that of `FC(F)C(F)(F)COCC1CO1` (stereo not given), “inactive”.

With `OC(O)(C(F)C(O)(O)C(F)(F)F)C(F)(F)F`, the half-maximal activity concentration (AC50) (commonly the midpoint of the concentration-response curve, whichever way the signal moves) was 40.5 µM (active). For `FC(F)(F)COC(OCC(F)(F)F)OCC(F)(F)F`, the outcome was inactive. As to `O=C(Cl)C(F)(F)C(F)(F)C(F)(F)C(=O)Cl`, the AC50 is 57.6 µM (active). In the case of `FC(F)=C(F)C(F)(F)C(F)(F)C(F)(F)C(F)(F)C(F)(F)C(F)(F)F`, the compound was classed as inactive.

With `C[Si](C)(C)C(F)(F)C(F)(F)C(F)(F)F`, the result was inactive. On the same count and under the same terms, the value for `O=S(=O)(O)CCC(F)(F)C(F)(F)C(F)(F)C(F)(F)C(F)(F)C(F)(F)F` was “inactive”.
